This is part of a sample that, as a whole, favours compounds with a hit. Of some 83,000 tested, about 20% had one in any assay.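 Compound tested at a single concentration for 48 hours in 96-well plates; a percent growth value below 10 was scored as active.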 Active and inactive are the calls of the source.

The assay has as its system SW-620 colon. Description: NCI-60 one-dose screen, 48 h (100 = growth as untreated, 0 = no growth, -100 = all killed). The settings on record: 10 µM unless noted. How it is done:
Growth inhibition of the SW-620 human tumor cell line is measured as a screen for anti-cancer activity. Cells are grown in 96 well plates and exposed to the test compound for 48 hours. Compounds are tested at a single concentration, which is 10^-5 M for most compounds. The reported endpoint is percent growth (GI% or GIPRCNT), where numbers from 0 - 100% represent growth inhibition, and numbers from -100% - 0 represent cell death. For example, a value of 40 represents 60% growth inhibition. A value of 0 means no net growth occurred over the course of the experiment. A value of -40 indicates 40% of cells at the beginning of the experiment died by the end of the experiment. A value of -100 means all cells are dead at the end of the experiment.
NCI-60 Human Tumor Cell Lines Screen was performed using the standard one-dose NCI protocol, which is described in more detail at https://dtp.cancer.gov/discovery_development/nci-60/default.htm.
Compounds with GIPRCNT values below 10 were considered active. Activity score was based on GIPRCNT using the following formula: […]
Score is 0 for GIPRCNT values of 100 or above, 50 for GIPRCNT values of 0, and 100 for GIPRCNT values of -100.
Regarding `COc1cccc(CNc2c3ccccc3nc3ccccc23)c1OC`, the growth is 25.4% (inactive). As for `COC(=O)c1nc(-c2ccccc2)oc1S(=O)(=O)N1CCCC(C)C1` (stereo not given), the growth was 35.4% (inactive).

On to `CCOC(=O)C#Cc1c(C(=O)OCC)nnn1[C@@H]1O[C@H](COC)[C@@H](OC)[C@H]1OC`, for which the growth was -38.7% (active).

With `N=C(N)c1ccc(-c2ccc(-c3ccccc3)o2)o1`, the growth is 1.14% (active). For `CCOc1ccc(/C=C/C(=O)c2cccc(OCCCOc3cccc(C(=O)/C=C/c4ccc(OCC)cc4)c3)c2)cc1` the value was 98% (inactive); for `O=C(/C=C/c1cn(-c2ccccc2)nc1-c1ccccc1)CCC(=O)NO`, 108% (inactive). Regarding `FC(F)(F)c1[nH]ncc1-c1nc2ccc3[nH]ncc3c2c2c1CCCC2`, the growth was 7.83% (active).

In the case of `O=C1CCCC1[n+]1ccccc1` (stereo not given), the growth was 117% (inactive). For the molecule `COc1ccc(C(=O)/C=C/c2ccccc2)cc1S(N)(=O)=O`, the growth was 25.8% (inactive).

As for `CC(=O)c1c(Nc2cccc(F)c2)[nH]c2c(Cl)cc(Cl)c(Cl)c2c1=O`, the growth was 9.59% (active). For `COc1cc(/C=C2\C(=O)N(CCCOc3cc(O)c4c(=O)cc(-c5ccccc5)oc4c3)c3ccccc32)cc(OC)c1O` the value was 38.4% (inactive); for `CC(=O)c1ccc(-n2cc(CN3CCN(c4cc5c(cc4F)c(=O)c(C(=O)O)cn5C4CC4)CC3)nn2)cc1`, 90% (inactive); for `c1cc(OCCCCCOc2cccc(-c3nc4ccccc4[nH]3)c2)cc(-c2nc3ccccc3[nH]2)c1`, 12.7% (inactive). As to `O=C(C1=Cc2cc3ccccc3n2Cc2cnnn21)c1ccc(F)cc1`, the growth was 108% (inactive). With `O=C1Nc2ccc(Cl)cc2/C1=C/c1ccc[nH]1`, the growth was 112% (inactive).

Take `O=C(NCCCCCCNC(=O)OCc1ccc2c(Cl)cc(Cl)c(O)c2n1)OCc1ccc2c(Cl)cc(Cl)c(O)c2n1`: the growth is -62.8% (active). For `Cc1cccc(NC(=O)Cn2cc(CN3CCN(c4ccnc5cc(Cl)ccc45)CC3)nn2)c1` the value was 90.1% (inactive); for `N#Cc1ccc(/C=C/c2cn(-c3ccccc3)nc2-c2cccc([N+](=O)[O-])c2)cc1`, 57.1% (inactive). For the molecule `CCCC(=O)NC(c1ccc2c(c1)OCO2)c1cc(Cl)c2cccnc2c1O` (stereo not given), the growth was 24.7% (inactive). For `Cc1ccc(S(=O)(=O)c2nc(-c3ccccc3)oc2SCC(N)=O)cc1` the value was 104% (inactive); for `CC(C)(C)OC(=O)CN1CCc2c(sc3ncnc(N4CCN(c5ccc(F)cc5)CC4)c23)C1`, 77.7% (inactive); for `COc1ccc(Cl)cc1Nc1nc(C(F)(F)F)ccc1C(=O)N/N=C/c1ccc([N+](=O)[O-])cc1`, 5.81% (active). `CNC(=O)c1cc(Oc2ccc3c(c2)sc2nc(-c4cc(C(F)(F)F)cc(C(F)(F)F)c4)cn23)ccn1`: the growth is 64.9% (inactive).

Consider `COc1ccc(C2CC(n3ccnc3)c3cc(OC)c(OC)c(OC)c32)cc1O` (stereo not given), for which the growth was 62.5% (inactive). For `COc1cc(Cc2cc(-c3ccccc3)nn(Cc3ccccc3)c2=O)cc(OC)c1OC` the value was 50.1% (inactive); for `Cc1ccc(Cc2cnc(NC(=O)/C=C/c3ccc(C)o3)s2)cc1`, 22.7% (inactive); for `CCOC(=O)c1cnn(CC(C)O)c1NC(=O)NCc1ccccc1C(F)(F)F` (stereo not given), 105% (inactive). As for `Cc1ccc(-c2csc(NC(=O)CSc3nc(N)cc(N)n3)n2)cc1`, the growth is 93.6% (inactive). Turning to `O=c1ccc2ccc(OCCN3CCCCC3)cc2o1`, the growth is 93.9% (inactive). For `COC12C=C/C(=C(/C(=O)OCc3cncnc3)C(=O)CCCCCCCCC3(OC)C=C/C(=C(/C(=O)OCc4cncnc4)C(=O)CCCCCCCC1)O3)O2` the value was 4.94% (active); for `c1ccc(-c2ccc3c(c2)C2(CCNCC2)CN3)cc1`, 93.6% (inactive); for `COc1cc(Cc2cc(OC)c(O)c(OC)c2)cc(OC)c1O`, 41.4% (inactive). For `Cc1ccc2c(c1)nc(C)n2-c1ncnc2c1CC(C)c1cc(O)ccc1N2C` (stereo not given) the value was 21.5% (inactive); for `Cc1oc(-c2ccc(Cl)cc2)nc1C1=NN(C(=O)c2ccncc2)C(c2ccccc2)C1` (stereo not given), 95.2% (inactive). For `O=CCCCOCc1ccccc1` the value was 100% (inactive). On to `C=CCN=c1sc(-c2ccc3ccccc3c2)cn1NC(=O)c1cc2ccc1CCc1ccc(cc1)CC2`, for which the growth is 72.9% (inactive). On to `Clc1ccc(-c2cc(-c3ccccc3)nc(N3CCN(CCCNc4ccnc5cc(Cl)ccc45)CC3)n2)cc1`, for which the growth was -42.3% (active). For `CC(C)c1ccc2c(c1)CC[C@H]1[C@](C)(C(=O)OCC#CCN3CCCC3)CCC[C@]21C` the value was 84.6% (inactive); for `COCCOC(C)C(/C=N/NC(N)=S)=N/NC(N)=S` (stereo not given), 61.7% (inactive). For `CC1(C)CC[C@]2(CO)CC[C@]3(C)[C@](O)([C@H](O)C[C@@H]4[C@@]5(C)CCCNC(C)(C)[C@@H]5CC[C@]43C)[C@@H]2C1` the value was 99.6% (inactive).

(Values after PubChem BioAssay (NCI).)
